Bioassay records (PubChem BioAssay)
GPR151 ag: activates the human receptor GPR151; Q8TDV0; PathHunter beta-arrestin GPR151 cells, luminescence; activation, % at 11.2 µM; hit rate 1% among 650,000; in the data active means activation above about 4.9%;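 further: 0% = median of compound wells and 100% = cells with positive control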
Target sequence (Q8TDV0 whole entry, looked up): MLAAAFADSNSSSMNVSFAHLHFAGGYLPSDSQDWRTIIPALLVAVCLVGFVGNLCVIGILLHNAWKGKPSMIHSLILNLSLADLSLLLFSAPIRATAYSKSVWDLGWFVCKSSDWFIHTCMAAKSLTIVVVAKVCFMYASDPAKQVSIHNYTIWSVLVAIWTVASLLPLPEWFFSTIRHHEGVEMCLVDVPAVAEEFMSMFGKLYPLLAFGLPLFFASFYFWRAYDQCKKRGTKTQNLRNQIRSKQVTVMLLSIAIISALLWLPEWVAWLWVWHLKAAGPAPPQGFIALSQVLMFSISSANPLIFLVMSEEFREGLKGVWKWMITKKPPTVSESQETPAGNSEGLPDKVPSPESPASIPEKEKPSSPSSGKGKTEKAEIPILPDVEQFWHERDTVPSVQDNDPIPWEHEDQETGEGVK
FBW7 activator: human FBW7 E3 ligase activation, primary screen. Q969H0. AlphaScreen FBW7–phospho-cyclin E peptide binding, activator screen. normalized activity (activation), % at 26.1 µM. hit rate 0.13% among 650,000; in the data active means normalized activity above about 1.9%;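 further: purified mutant Fbw7 with reduced substrate affinity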
TEAD-YAP block: TEAD-YAP interaction inhibition; HEK-TIYL cells, TEAD-Gal4/YAP UAS-luciferase luminescence; inhibition, % at 9.12 µM; hit rate 1.4% among 640,000; AID 1259422; in the data active means inhibition above about 32%;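 further: 0% = median of test compound wells and 100% = reference inhibitor wells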
MITF inh: human MITF inhibition, primary screen; O75030; AlphaScreen MITF homodimerization, bead proximity signal; inhibition, % at 2.6 µM; hit rate 0.91% among 650,000; AID 1259374; in the data active means inhibition above about 50%;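 further: 0% = vehicle wells with protein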
* hit, by the source's call. Rows were chosen to be rich in hits. Some 3.4% of all compounds tested hit in one or more screens of this group.

SMILES	GPR151 ag	FBW7 activator	TEAD-YAP block	MITF inh
C[C@@H]1CN(C(=O)C2CC23CCN(Cc2ccc(-c4ccc(Cl)cc4)o2)CC3)C[C@H](C)O1 (stereo partly drawn)	0	0	-5	3
N#CC1=C(SCC(=O)Nc2ccccc2)NC(=O)CC1c1cccc([N+](=O)[O-])c1 (stereo not drawn)	-2	1	-1	23
O=C(O)c1ccc(N2C(=O)c3ccc(Oc4ccc([N+](=O)[O-])cc4)cc3C2=O)cc1[N+](=O)[O-]	0	2.5*	3	-10
COc1ccccc1-c1nnc(NC(=O)C2COc3ccccc3O2)o1 (stereo not drawn)	-2	0	-4	-3
CCCCC(=O)NC(c1cccs1)c1ccc2cccnc2c1O (stereo not drawn)	-1	-1	88*	49
O=C(CSc1nnc(NC(=O)Cc2ccccc2)s1)Nc1ccc(F)cc1	-1	1	7	-8
O=S(=O)(c1ccc(F)cc1)N1CCN(C2CCCC2)CC1	3	0	-2	37
CC(=O)N1CCc2c(sc(NC(=O)CCc3ccccc3)c2C(N)=O)C1	0	0	51*	9
C/C=C/COC(=O)c1[nH]c2c(c1C)C(=O)CC(c1cccs1)C2 (stereo not drawn)	2	0	42*	0
COc1cc(Nc2nc(-c3cccc(C(C)=O)c3)nc3nc[nH]c23)cc(OC)c1OC	0	1.9*	30	10
CCc1ccc(-c2cc(C(=O)N3CCN(Cc4ccccc4)CC3)c3ccccc3n2)cc1	0	0	65*	17
CC(C)c1cc(C(=O)Nc2ccc(F)cc2)nn1-c1nc2ccccc2s1	1	0	-7	34
CCOC(=O)c1[nH]c(C)c(C(=O)Nc2cccc(F)c2)c1C	0	1	43*	8
Cc1cccc(N2C(=O)NC(=O)/C(=C/c3ccc(I)o3)C2=O)c1	-2	0	-3	58*
O=C1NC(=S)S/C1=C\c1ccc(-c2ccc(C(=O)O)cc2)o1	0	0	10	38
COc1cc(O)c(C)c(O)c1	-2	0	-4	14
O=C1NCCN1C(=O)c1cccc([N+](=O)[O-])c1	-1	0	9	11
COC(=O)c1cn[nH]c1NC(=S)Nc1c(C)cccc1C	-1	0	-6	-1
O=C(CNC(=O)c1ccc([N+](=O)[O-])cc1)Nc1cccc(C(F)(F)F)c1	0	0	8	20
CCOc1ccc(/C=C/C(=O)NC(C)c2ccccc2)cc1 (stereo not drawn)	5	0	4	6
Cc1ccc(S(=O)(=O)Nc2ccc3c(c2)C(=O)NC3=O)c(C)c1	0	0	4	15
COc1cc(OC)cc(C(=O)Nc2cc(C(=O)NCCC3=CCCCC3)ccc2N2CC3CC(C2)c2cccc(=O)n2C3)c1 (stereo not drawn)	0	0	3	4
CCN(CC)CCNC1=C(Cl)C(=O)c2ccccc2C1=O	-2	0	46*	2
O=S1(=O)C=C(Sc2nc3ccccc3s2)c2ccccc21	-1	0	61*	-1
CC/C(C)=N/NC(=O)c1n[nH]c2c1CCC2	4	0	43*	-23
SMILES	GPR151 ag	FBW7 activator	TEAD-YAP block	MITF inh
N#Cc1cc(-c2ccnc(Nc3ccc(N4CCC(O)CC4)cc3)n2)cc(N2CCOCC2)c1	0	0	47*	13
O=C(NC1CC1)c1ccc(-c2nc(NCc3nc4ccccc4[nH]3)c3ncn(C4CCCCC4)c3n2)cc1	-1	0	45*	5
Cc1c(Cl)cccc1NC(=O)CCC(=O)NNC(=O)c1ccccc1Br	1	0	-3	6
COc1cc(Nc2nc(Nc3ccnn3C)nc3c2ncn3-c2ccsc2)cc(OC)c1OC	0	0	63*	16
COc1cccc(CC(=O)NCCCNc2nc3cc4c(cc3cc2C#N)OCO4)c1	-2	1	61*	2
c1ccc(-c2nc(NC3CC3)cc(-c3cccnc3)n2)nc1	1	0	44*	-152
COc1ccc(/C=N/NC(=O)CNC(=O)c2ccc(OC)c(OC)c2)cc1	0	0	3	-2
Cc1cc(N2CCCCC2)nc(NCCNC(=O)/C=C/c2ccccc2)n1	-2	0	38*	-1
Cc1ncn(-c2ccc(Nc3nccc(-c4cc(N5CCOCC5)cc(S(C)(=O)=O)c4)n3)cc2)n1	0	0	41*	-1
COc1cc(/C=N/NC(=O)COc2ccc(Cl)cc2Br)ccc1O	0	0	6	13
CC(C)n1cnc2c(NCc3cccnc3)nc(N3CCCC3CO)nc21 (stereo not drawn)	-1	0	33*	-3
CCOC(=O)C(CC)Oc1ccc2c(=O)c(Oc3ccccc3Cl)coc2c1 (stereo not drawn)	-1	0	-24	2
COC(=O)c1c(N)sc(C(=O)Nc2cccc(Cl)c2C)c1C	-4	0	69*	4
CC(C)CC(=O)NC(c1ccc2c(c1)OCO2)c1ccc2cccnc2c1O (stereo not drawn)	-1	-1	84*	22
CCCS(=O)(=O)N1CCN=C1SCc1ccc([N+](=O)[O-])cc1	-2	0	-9	-11
CCCn1c2ccccc2c2nc3cc(OC)c(OC)cc3nc21	2	3.7*	10	-10
Nc1nc2ccccc2n1C(=O)c1ccccc1	-8	0	52*	2
CCOc1ccc(-n2nnnc2-c2nc3ccccc3s2)cc1	1	0	42*	14
c1ccc(CNc2nc(Nc3cnccn3)nc3nc[nH]c23)cc1	3	11*	17	5
C/C(CC(=O)Nc1c(C)cc(C)cc1C)=N\NC(=O)c1ccc(O)cc1O	2	0	24	-7
Fc1ccc(Nc2nc3nonc3nc2Nc2ccc(F)cc2F)c(F)c1	2	0	90*	19
COc1cc([N+](=O)[O-])c2ncccc2c1	-1	-2	16	70*
COc1cc2c(cc1OC)C(COc1ccc(F)cc1)N(C(=O)C1CC1)CC2 (stereo not drawn)	-1	0	-12	0
Cc1ccc(Cl)cc1N1CCN(C(=O)c2ccc3c(c2)NC(=O)CS3)CC1	1	0	60*	11
Cc1cc(=O)oc2c(CN3CCCCC3C)c(O)ccc12 (stereo not drawn)	-1	0	3	11
SMILES	GPR151 ag	FBW7 activator	TEAD-YAP block	MITF inh
Cc1cccc(C(=O)/C(C#N)=N/Nc2c(C)n(C)n(-c3ccccc3)c2=O)c1	0	-2	42*	38
CCOC(=O)C1=C(C)N=C2SCC(=O)N2C1c1ccc2c(c1)OCO2 (stereo not drawn)	-1	0	-8	8
O=C1NC(=O)/C(=C/c2ccc(-c3ccc(O)c(C(=O)O)c3)o2)S1	-1	-1	-1	86*
CN(C(=O)c1cccc(S(=O)(=O)N2CCCCC2)c1)c1ccccc1	-2	0	-9	2
COc1ccc(/C=N/c2nc3ccccc3n2C)c2c(OC)cccc12	0	0	5	9
CCc1ccc(C(=O)Nc2ccc(Br)cc2)cc1	1	0	-67	8
CC(=O)Nc1ccc(N(C)C(C)=O)cc1	0	0	1	7
COc1ccc(N2CCN(C(CNC(=O)Nc3cccs3)c3ccco3)CC2)cc1 (stereo not drawn)	-1	-1	7	19
